Screening results as filed in PubChem.
A selection: hits, their analogues and other compounds. The true share with any hit is near 1.5%.
FEN1 inhibitor = human FEN1 inhibition. P39748. Recombinant FEN1 flap cleavage, fluorescence, 15 min. Potency, µM (highest dose often 114 µM), for the others: at the highest dose activity change, negative = inhibition, actives largely listed as inhibitors. actives 0.35% (n = 390,000); note: potency is the fitted concentration of half-maximal effect; nearly all actives have a fitted effect of over 65% in size
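With each library titrated from low to high concentration, compounds met 10 nM FEN1 for 15 min at room temperature before 50 nM substrate was added; readings at 0 and 15 min fed four-parameter Hill curve fits.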
TDP1 inh = blocks human tyrosyl-DNA phosphodiesterase 1; Q9NUW8; recombinant TDP1, AlphaScreen DNA substrate cleavage; Potency, µM (highest dose often 130 µM), inactives show at the highest dose activity change, negative = inhibition, usual class: inhibitors; actives 0.28% (n = 350,000); note: potency is the fitted concentration of half-maximal effect; nearly all actives have a fitted effect of over 40% in size
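Recombinant human Tdp1 (E. coli-expressed, 1 nM final) preincubated with compounds 15 min at room temperature, then 5'-biotin/3'-phosphotyrosine-FITC DNA substrate (15 nM final) added for 5 min. AlphaScreen beads (10 ug/ml final) added 10 min; cleavage lowers signal.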
PI5P4Ka inh = inhibitors of human PI5P4K alpha; max response, %; PI5P4Kalpha enzyme, ADP-Glo luminescence, 60 min; active compounds read low; actives 1.2% (n = 330,000); P48426; AID 652105; active = max response of -50% or lower; inconclusive = between -30% and -50%; inactive = -30% or higher; note: value at the top dose of about 77 µM
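Quantitative HTS of the MLSMR library against PI5P4Kalpha with substrate. ATP added last at 5 microM final; room temperature, 60 minutes. Remaining ATP depleted, ADP converted and read as luminescence.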
Tb PGK inh = inhibitors of T. brucei phosphoglycerate kinase; actives 0.043% (n = 380,000); P07378; Potency, µM (series often up to 57.5 µM), inactives show at the highest dose activity change, negative = inhibition, most hits filed as inhibitors; PGK/GAPDH coupled, Kinase-Glo luminescence, 60 min; note: potency is the fitted concentration of half-maximal effect; nearly all actives have a fitted effect of over 60% in size
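Luminescent ATP detection (Kinase-Glo Plus) follows a 60-minute room-temperature incubation, with wells lacking PGK as controls. Buffer: 100 mM TEA (pH 7.6), 5 mM MgCl2, 0.01% Tween-20. Coupling enzyme GAPDH (100 nM final) supplies unstable 1,3-BPG in-well.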
WRN inhibitor = inhibitors of human WRN helicase. Q14191. WRN helicase unwinding, fluorescent forked duplex, kinetic. Potency, µM (top dose mostly 114 µM), inactives show top-dose activity change, negative = inhibition, most hits filed as inhibitors. actives 0.46% (n = 360,000). AID 651768; note: potency is the fitted concentration of half-maximal effect; nearly all actives have a fitted effect of over 55% in size
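Enzyme (20 nM final) and test compound sit together 15 min at room temperature before substrate addition. Substrate is a single-forked duplex oligonucleotide (100 nM) labelled with fluorophore and quencher, with 2 mM ATP; helicase unwinding raises red fluorescence, read kinetically.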
Tb PFK block = T. brucei PFK enzyme inhibition. O15648. T. brucei PFK, ADP-Glo luminescence. Potency, µM (doses to about 57.5 µM), without a hit: at the highest dose activity, negative = inhibition, usual class: inhibitors. actives 0.17% (n = 330,000). AID 485367;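 note: potency is the fitted concentration of half-maximal effect; 0% = uninhibited 1x PFK enzyme wells and -100% = no-enzyme wells; nearly all actives have a fitted effect of over 60% in size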
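Luminescent ADP detection (ADP-Glo, two-step: ATP depletion then ADP-to-ATP conversion for luciferase) reported PFK activity after 45 min room-temperature reaction of 1.25 nM enzyme with 0.5 mM F6P and 0.1 mM ATP at pH 8.0.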
ADP-Glo interf = counter-screen for PI5P4K inhibitors: ADP-Glo detection interference, no enzyme | Potency, µM (top dose mostly 76.9 µM), without a hit: at the top dose activity change, negative = inhibition, usual class: inhibitors | AID 743285 | ADP-Glo detection counter-screen, luciferase luminescence, no enzyme | shares compounds with PI5P4Ka inh | 1,100 tested, under 10 active
The depositor's hits bear a star; i = inactive; ? = inconclusive; nt = no result given; [ ] = remark or other dose. Unless noted, calls come from the whole dose curve; as a rule, active = well fitted curve in the direction sought with a large enough effect; inconclusive = small, poorly fitted or top-dose-only effect, or another doubt; inactive = no such curve, though single readings can be large; an effect the other way counts as inactive or inconclusive. Unless noted, % is set by controls: 0 for no effect and ±100 for the full control effect.

SMILES | FEN1 inhibitor | TDP1 inh | PI5P4Ka inh | Tb PGK inh | WRN inhibitor | Tb PFK block | ADP-Glo interf
CC[C@H](C)[C@H](NC(=O)[C@H](C)NC(=O)[C@H](Cc1cnc[nH]1)NC(=O)[C@@H]1CCCN1C(=O)CNC(=O)[C@H](CC(C)C)NC(=O)[C@H](CC(C)C)NC(=O)[C@H](Cc1ccc(O)cc1)NC(=O)CNC(=O)[C@H](C)NC(=O)[C@H](CO)NC(=O)[C@H](CC(N)=O)NC(=O)[C@H](CC(C)C)NC(=O)[C@@H](NC(=O)[C@H](Cc1c[nH]c2ccccc12)NC(=O)CN)[C@@H](C)O)C(=O)O | nt | 12.1% | nt | nt | nt | nt | nt
CN(C)C(=O)c1ccc(NC(=O)COC(=O)C2=COCCO2)cc1 | 3.2% | -2.8% | ? | i | 1.3% | 15.1% | 1.7%
NC(=O)c1c(NC(=O)C2c3ccccc3Oc3ccccc32)sc2c1CCCCC2 | 2.4% | 2.7% | -54.2* | -6.2% | -12.0%[11.6 µM] | ? | 3.9%
CC(=O)Cn1nnc2sc(-c3ccccc3)cc2c1=O | 7.6% | 5.7% | -54.0* | -2.8% | -9.4% | 5.4% | 2.5%
Cc1ccc(C(=O)c2coc3c2C(=O)C(=O)c2ccccc2-3)cc1 | -18.0% | 6.6% | nt | nt | -18.0% | -2.4% | nt
Cc1nc(CS(=O)(=O)c2ccccc2)cc(N2CCOCC2)n1 | 10.4% | 9.2% | -56.8* | -4.8% | ? | 2.0% | -10.8%
CSc1cccc(NC(=O)c2cnn3ccccc23)c1 | 1.0% | 4.7% | -63.4* | -8.0% | -9.8% | -4.5% | -1.2%
COc1cc2nc(N3CCN(C)CC3)nc(NC3CC3)c2cc1OC | -20.2% | nt | nt | nt | nt | nt | nt
Cc1nc(SCC(N)=O)c([N+](=O)[O-])[nH]1 | 2.0% | -3.0% | 1.1 | -0.4% | -1.1% | 0.9% | nt
N#Cc1nc(Nc2cccc(F)c2)nc(NC2CCCC2)n1 | nt | -3.6% | nt | nt | nt | nt | nt
COc1ccc(CCn2c(O)cc3nn(-c4nc5ccccc5s4)c(=O)c-3c2C)cc1 | ? | nt | -80.9* | i | ? | 15.8% | 2.7%
COc1ccccc1CNc1nc(NCc2ccc(C(C)C)cc2)c2sccc2n1 | nt | nt | nt | nt | -15.3% | nt | -5.3%
CC(C)c1ccc(CNc2nc(NCC3CC3)nc3ccsc23)cc1 | nt | nt | nt | nt | -6.4% | nt | -3.9%
O=C(CCN1CCc2ccccc2C(c2ccccc2)C1)c1ccc2c(c1)OCCO2 (centres undefined) | 17.3% | 9.8% | -54.5* | i | 44.7µM* | -8.6% | -10.6%
CCN1/C(=C/c2cc[n+](CCCS(=O)(=O)[O-])c3ccccc23)Sc2ccccc21 | ? | 3.6% | -0.8 | -2.0% | -13.5% | -7.6% | nt
CO[C@@H]1COC(=O)CCC[C@@H](C)[C@H](OC)COC(=O)[C@H](Cc2ccccc2)NC(=O)C/C=C\[C@H]1C | nt | 5.8%[21 µM] | nt | nt | nt | nt | nt
CC(=O)c1ccc(S(=O)(=O)Nc2cccc(-n3cnnn3)c2)cc1 | 1.0% | ? | -67.2* | ? | 56.2µM* | -17.2% | -6.6%
COc1ccc(C(=O)C[n+]2cccc3cc(Cl)ccc32)cc1 | -5.0% | nt | nt | nt | nt | nt | nt
O=C(CCS(=O)(=O)c1ccc2c(c1)NC(=O)CS2)NCCc1ccc(Cl)cc1 | -8.7% | 0.3% | -59.8* | -8.8% | -3.2% | 3.8% | -0.1%
CN(C(=O)c1ccc(Br)o1)C1CCS(=O)(=O)C1 (centres undefined) | 4.2% | nt | ? | -9.3% | -4.3% | -0.5% | 4.4%
O=C(COC(=O)CCC(=O)c1ccc(Cl)cc1)NCc1ccco1 | -2.5% | nt | -51.5* | ? | ? | ? | 0.3%
COc1ccccc1NC(=O)Cc1nnc(SCC(=O)Nc2ccccc2F)n1C | 2.5% | 0.0% | -66.9* | 0.6% | ? | 0.0% | -6.6%
O=C(COc1ccccc1C(=O)Nc1ccccc1)Nc1ccc2ccccc2c1 | 9.9% | nt | nt | nt | nt | nt | nt
Cc1cc(C(=O)OCC(=O)Nc2cc(S(=O)(=O)N3CCOCC3)ccc2Cl)c(C)o1 | 0.6% | 6.0% | 4.5 | 1.6% | -10.7%[57.1 µM] | -3.5% | 1.0%
c1csc(CNc2nc(NCC3CCCCC3)c3sccc3n2)c1 | nt | nt | nt | nt | -2.6% | nt | 1.6%
SMILES | FEN1 inhibitor | TDP1 inh | PI5P4Ka inh | Tb PGK inh | WRN inhibitor | Tb PFK block | ADP-Glo interf
O=c1cc(CSc2ccc(Cl)cc2)nc2nc[nH]n12 | -2.1% | 2.1% | -67.2* | 1.8% | -10.3% | -1.4% | -11.8%
NS(=O)(=O)c1ccc(NC(=O)c2cnn3c2NC(=C2CC2)C=C3C(F)F)cc1 | -3.7% | nt | nt | nt | nt | nt | nt
O=C(C[n+]1cccc2cc(Cl)ccc21)c1ccc(I)cc1 | -3.2% | nt | nt | nt | nt | nt | nt
CC(=O)c1ccc(C2CC34CNS(=O)(=O)C3CC2O4)cc1 (centres undefined) | -23.7% | -14.4% | nt | nt | nt | nt | nt
Cc1ccc(NC(=O)C(C)OC(=O)c2cc(=O)[nH]c3ccccc23)cc1S(=O)(=O)N1CCOCC1 (centres undefined) | -4.2% | nt | -61.1* | -6.8% | ? | nt | 1.6%
O=C(O)CCN1C(=O)/C(=C/c2ccc(-c3nc4ccccc4s3)o2)SC1=S | -5.9% | 4.9% | -26.2 | -14.4% | ? | 3.1% | nt
Cc1ccc(C)c(C2=NNC(=NCc3ccccc3)SC2)c1 | -12.4% | 10.0% | -65.5* | i | -24.7% | -7.1% | -3.2%
CCOC(=O)Cc1csc(NC(=O)Cc2cccs2)n1 | -12.1% | -7.8% | -58.3* | -4.3% | -17.1%[57.1 µM] | ? | 0.4%
CC(C)(C)C(=O)Nc1ccc(C(=O)Nc2cc(NC(=O)c3ccc(NC(=O)C(C)(C)C)cc3)cc(C(=O)O)c2)cc1 | 1.0% | nt | 2.2 | -5.5% | -2.4% | -2.0% | nt
COc1ccc(N2CCN(C(=O)c3[nH]c(C(F)(F)F)nc3-c3ccccc3)CC2)cc1 | nt | nt | -3.7 | nt | -0.5% | nt | 1.6%
O=C(C[n+]1ccc(/C=C/c2c[nH]c3ccccc23)c2ccccc21)c1ccccc1 | -8.1% | nt | nt | nt | nt | nt | nt
NC(Cc1ccc(C(F)(F)F)cc1)c1csc(NC(=O)Nc2ccccc2)n1 (centres undefined) | nt | nt | -56.0* | nt | -9.2% | nt | -2.2%
COc1ccc2ccccc2c1C1CC(=O)N2CN(C3CCCCC3)CSC2=C1C#N (centres undefined) | ? | 6.1% | -56.1* | -4.6% | -2.2% | -1.4% | -4.6%
COc1ccc(OC)c([N+](=O)[O-])c1C(N)=O | ? | nt | -64.9* | ? | ? | 2.3% | -9.7%
CCCCCCCOc1ccc(CC(=O)NO)cc1 | -0.5% | nt | nt | nt | nt | nt | nt
